High-throughput results from PubChem.
gsp agonist – agonists of gsp mutant (McCune-Albright syndrome); gsp mutant cells, cAMP HTRF, 30 min; Potency, µM (titrated, usually from 76.9 µM), most hits filed as activators; hit rate 0.13% among 340,000; AID 624287; active means well fitted activation curve with a large enough effect; inconclusive means small, poorly fitted or top-dose-only effect, or another doubt; inactive means no such curve, though single readings can be large or run the other way; cell line not stated here;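 further: phosphodiesterase inhibitor Ro 20-1724 added with compounds to block cAMP breakdown; nearly all actives have a fitted effect of over 60% in size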
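Cells stably selected in G418 were plated at 2000/well, grown 16-24 hr, then given compounds in DMSO with the PDE inhibitor […] (300 uM solution added) for 30 min at 37C; cAMP was read by HTRF.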
gsp antag – antagonizes gsp, the McCune-Albright syndrome mutation | AID 624288 | hit rate 0.4% among 340,000 | Potency, µM (top dose mostly 76.9 µM), most hits filed as inhibitors | gsp-mutant cells, cAMP HTRF, 30 min; calls by dose curve; cell line not stated here;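 further: intracellular cAMP measured with PDE inhibitor Ro 20-1724 present during compound exposure; nearly all actives have a fitted effect of over 65% in size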
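HTRF cAMP read-out (cAMP-d2 plus anti-cAMP antibody-K in lysis buffer, 30 min RT). Before lysis, cells are exposed to compounds with […] for 30 min at 37C in DPBS containing Ca/Mg, BSA and Tween 20.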
RXFP1 antag – RXFP1 (human) relaxin receptor antagonism. Q9HBX9. HEK293-RXFP1, relaxin-stimulated cAMP HTRF, 30 min; hits give low values. activity change, negative = inhibition, % at 57.5 µM. hit rate 0.59% among 350,000;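 active means activity change of -60% or lower, but not beyond a set lower limit; inconclusive means change between -60% and -40%, or beyond the set limit; inactive means change above -40%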
Target sequence (Q9HBX9 whole entry, looked up): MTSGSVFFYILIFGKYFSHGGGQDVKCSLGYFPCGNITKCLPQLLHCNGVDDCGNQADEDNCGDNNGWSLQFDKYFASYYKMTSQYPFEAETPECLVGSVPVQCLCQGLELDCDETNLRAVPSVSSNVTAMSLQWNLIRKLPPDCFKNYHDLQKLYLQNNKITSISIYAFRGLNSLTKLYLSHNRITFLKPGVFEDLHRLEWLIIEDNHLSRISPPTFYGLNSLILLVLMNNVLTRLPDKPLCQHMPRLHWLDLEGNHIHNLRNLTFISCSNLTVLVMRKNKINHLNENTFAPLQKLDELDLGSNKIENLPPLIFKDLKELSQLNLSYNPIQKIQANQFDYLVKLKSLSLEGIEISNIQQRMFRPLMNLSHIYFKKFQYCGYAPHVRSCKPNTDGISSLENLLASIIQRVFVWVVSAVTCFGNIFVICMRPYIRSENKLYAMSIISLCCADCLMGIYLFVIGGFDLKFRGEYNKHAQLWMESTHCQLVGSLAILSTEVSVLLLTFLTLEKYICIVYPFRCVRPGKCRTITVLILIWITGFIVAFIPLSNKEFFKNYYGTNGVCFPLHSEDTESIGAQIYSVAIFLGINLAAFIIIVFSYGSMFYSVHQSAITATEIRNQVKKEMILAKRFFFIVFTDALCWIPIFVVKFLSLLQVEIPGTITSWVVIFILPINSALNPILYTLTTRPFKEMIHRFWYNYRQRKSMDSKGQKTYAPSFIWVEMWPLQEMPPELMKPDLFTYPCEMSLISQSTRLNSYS
Mm-Cpn inhibitor – M. maripaludis TRiC chaperonin inhibition. purified Mm-Cpn ATPase, ADP Transcreener TR-FRET. hit rate 0.031% among 330,000. AID 504842. Potency, µM (titrated, usually from 76.9 µM), usual class: inhibitors; further: nearly all actives have a fitted effect of over 80% in size
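ATPase read-out: TR-FRET ADP immunoassay (anti-ADP Eu cryptate vs ADP-d2), ex 320 nm, em 590/665 nm; signal drops as ADP forms. Enzyme 25 nM, ATP 10 uM, 30 min at 37°C after 10 min compound preincubation.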
RXFP1 ag – RXFP1 (human) receptor agonism; AID 2676; Q9HBX9; Potency, µM (series often up to 57.5 µM), most hits filed as activators; hit rate 0.3% among 370,000; HEK293T-RXFP1 cAMP TR-FRET, 30 min; response scale: percent of porcine relaxin response, buffer zero; further: nearly all actives have a fitted effect of over 60% in size
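HEK293 cells stably expressing RXFP1, treated 30 min at 37C with compounds plus PDE4 inhibitor Ro 20174; cAMP measured by HTRF TR-FRET. Normalized to buffer and 29 nM porcine relaxin; EC50 by Hill fit.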
CCT modulator – cytosolic chaperonin activity modulation. AID 651819. hit rate 0.3% among 360,000. activity change, % (concentration not given with the values), hits read low. purified chaperonin ATPase assay, HTRF ADP detection, 30 min; in the data active means activity change below about -30%
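Enzyme 40 or 20 nM (batch-dependent) in Tris pH 7.4/KCl/MgCl2/DTT; cpd 76 uM single point; ATP 10 uM; 30 min 37 °C; Transcreener ADP HTRF detection, 30 min RT; ratio 665/615.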
Large screens that a line does not name were inactive. A selection: hits, their analogues and other compounds. The true share with any hit is near 1.2%. Unless noted, the call rests on the fitted dose curve; in most records, active means well fitted curve in the direction sought with a large enough effect; inconclusive means small, poorly fitted or top-dose-only effect, or another doubt; inactive means no such curve, though single readings can be large; an effect the other way counts as inactive or inconclusive.

CC1CCCN(C(=O)c2ccc3c(=O)n(C4CCCC4)c(=S)[nH]c3c2)C1 (stereo not given)	gsp agonist inconclusive, gsp antag inconclusive
S=C(NCCCN1CCOCC1)N1CCN(c2nc(-c3ccc(Cl)cc3)cs2)CC1	gsp agonist inconclusive, RXFP1 antag inconclusive
CCOC(=O)c1c(-c2ccccc2)cn2ccccc12	gsp agonist inconclusive
CC(=O)NC1=C(NC2CCS(=O)(=O)C2)C(=O)c2ccccc2C1=O (stereo not given)	gsp agonist inconclusive, CCT modulator -44 (no result: RXFP1 antag)
Cc1ccc(NC(=O)NNC(=O)c2cc3ccccc3cc2O)c(C)c1	none
CC(=O)/C(N=Nc1c(C)n(C)n(-c2ccccc2)c1=O)=C(\C)O	gsp agonist 11.2µM
N#Cc1ccsc1NC(=O)C1CCN(S(=O)(=O)c2cccs2)CC1	RXFP1 antag -69.7
CCCc1ccc(C2Sc3ccccc3NC3=C2C(=O)c2ccccc23)cc1 (stereo not given)	none (no result: gsp agonist, gsp antag, Mm-Cpn inhibitor, CCT modulator)
CCCCCOc1ccc(C2SC(=O)NC2=O)cc1OCC (stereo not given)	none (no result: gsp agonist, gsp antag, Mm-Cpn inhibitor, RXFP1 ag, CCT modulator)
Cc1ccc(Oc2nc3ccccn3c(=O)c2/C=C(\C#N)c2nc3ccccc3s2)c(C)c1	none (no result: gsp agonist, gsp antag, Mm-Cpn inhibitor, CCT modulator)
OC1(c2ccc(Cl)c(Cl)c2)C[n+]2ccccc2N1Cc1ccccc1 (stereo not given)	RXFP1 antag -68.5
O=C(CCc1ccccc1)Nc1cccc(S(=O)(=O)N2CCOCC2)c1	CCT modulator -35.5 (no result: RXFP1 ag)
Cc1ccc(C)c(NC(=O)CSc2nc3nc(-c4cccs4)cc(C(F)(F)F)c3c(=O)[nH]2)c1	gsp agonist 20µM, Mm-Cpn inhibitor inconclusive, RXFP1 ag inconclusive
CN(C)c1ccc(-c2[nH][nH]c(=O)c2NC(=O)c2ccc3ccccc3n2)cc1	none (no result: gsp agonist, gsp antag, RXFP1 antag, Mm-Cpn inhibitor, RXFP1 ag)
CCc1nc(SCC(=O)N2CCN(c3ccccc3)CC2)c2c(=O)n(C)c(=O)n(C)c2n1	none (no result: gsp agonist, gsp antag, RXFP1 antag, CCT modulator)
Cc1nnc(NC(=O)C2CCN(S(=O)(=O)c3cc([N+](=O)[O-])ccc3Cl)CC2)o1	gsp antag 35µM
Cc1nn2c(CN(C(=O)COc3ccccc3)c3ccccc3)nnc2c2ccccc12	gsp agonist inconclusive (no result: RXFP1 antag)
S=C(N/N=C/c1cccs1)NC1CC2CCC1C2 (stereo not given)	RXFP1 antag -67.1
COc1ccc(CNC(=O)Cc2ccc(NC(=O)N3CCCCc4ccccc43)cc2)cc1	none (no result: gsp agonist, gsp antag, RXFP1 antag, Mm-Cpn inhibitor, CCT modulator)
COc1cc(Nc2c(C#N)cnc3cc(OCCCN4CCN(C)CC4)c(OC)cc23)c(Cl)cc1Cl	none (no result: gsp agonist, gsp antag, Mm-Cpn inhibitor, RXFP1 ag, CCT modulator)
O=C(O)c1ccccc1NC(=O)N1c2ccccc2Sc2ccccc21	none (no result: gsp agonist, gsp antag, RXFP1 antag, Mm-Cpn inhibitor, CCT modulator)
CCc1ccc(NC(=O)C2CCCN(S(=O)(=O)c3ccc4[nH]c(=O)ccc4c3)C2)cc1 (stereo not given)	CCT modulator -71
CSC1=NSC2=NC(=O)/C(=C\c3cccs3)C(=N)N12	gsp antag 35µM
CCOC(=O)c1sc(NC(=O)Cn2nnc3sc4c(c3c2=O)CCCC4)nc1C	none
N#C/C(=N\Nc1ccc(Cl)cc1)C(=O)c1ccccc1	gsp antag 28.2µM
CC(C)(C)c1ccc(CSc2nc(N)cc(=O)[nH]2)cc1	CCT modulator -54.6
CCN1CCN(C(=O)c2cnn(-c3ccc(F)cc3)c2-n2cccc2)CC1	none (no result: gsp agonist, gsp antag, RXFP1 antag, Mm-Cpn inhibitor, CCT modulator)
O=C(c1cc(Cl)ccc1Cl)N1CCN(c2ccccn2)CC1	none
CNC(=O)c1ccc(Nc2nnc(-c3ccc(C)c(S(=O)(=O)N4CCOCC4)c3)c3ccccc23)cc1	none (no result: gsp agonist, gsp antag, Mm-Cpn inhibitor, CCT modulator)
Cc1ccc(C(=O)Oc2ccc(Br)cc2C(=S)N2CCOCC2)cc1	none
N#Cc1c(-c2ccc([N+](=O)[O-])cc2)nc2n(c1=O)CCS2	gsp agonist 14µM
CN(C)c1ccc(N/C=C/C(=O)c2ccco2)cc1	RXFP1 antag -64
O=C1N/C(=N/NC(=O)c2cccc3ccccc23)S/C1=C\c1ccccc1OCc1ccccc1	gsp agonist inconclusive, gsp antag 28.2µM, RXFP1 antag inconclusive
CCC(C(=O)Nc1nccs1)(C(F)(F)F)C(F)(F)F	gsp antag 32µM
C=Cc1ccc2c(c1)N(C)C(=C)S2	RXFP1 antag -119.3
COc1cc(OC)cc(C(=O)NCCN2C(=O)S/C(=C\c3cccs3)C2=O)c1	gsp antag 28.2µM
